This is a sample that favours compounds with a hit; in the whole collection about 6.8% have one here.
Pf Dd2 growth – P. falciparum Dd2 growth inhibitors, primary screen, SYBR Green fluorescence, single dose replicates; 72 h; stronger effect = lower value; activity change, % at 10 µM; 2.3% of 94,000 active; in the data active = activity change below about -80%; inconclusive = no clear call, values can overlap the other calls
C diff HTS – C. difficile growth inhibitors, primary screen, HTS. Clostridium difficile clinical isolate growth, OD600, 24 h; stronger effect = lower value. growth activity, negative = inhibition, % at 16 µg/mL (by protocol). 0.25% of 86,000 active;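 active = mean growth activity at or below -80% and every replicate also at or below -80%; inconclusive = mean at or below -80% but some replicate above -80%; inactive = mean growth activity above -80%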;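 also: 0% = DMSO wells and -100% = levofloxacin 16 µg/mL wells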
T cruzi growth-1 – T. cruzi intracellular proliferation inhibitors, primary screen, cell-based, beta-gal Tulahuen parasites, NIH3T3 host, luminescence; T. cruzi beta-gal in NIH3T3, GalScreen luminescence, 90 h; inhibition, % at 8.34 µM; 5.9% of 77,000 active; AID 624255, 2012;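 active = mean inhibition above about 93%, with at least 55% of replicates each passing it, limit read from the data, passing the limit was not always enough; inconclusive = only one of those two conditions holds; inactive = neither condition holds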
T cruzi growth-2 – T. cruzi intracellular proliferation inhibitors, confirmation, cell-based, NIH3T3 host, beta-gal parasite, luminescence, cherry-pick; shares compounds with T cruzi growth-1; T. cruzi beta-gal in NIH3T3, GalScreen luminescence, 90 h; 72% of 5,600 active; inhibition, % at 8.35 µM;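 active = mean replicate inhibition above about 95% and at least 55% of replicates individually reaching it, limit read from the data; inconclusive = only one of the two criteria is met; inactive = neither criterion is met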
T cruzi growth-3 – inhibitors of intracellular T. cruzi replication, confirmation, NIH3T3 host cells, beta-gal parasites, cherry-pick, set 2; shares compounds with T cruzi growth-1; T. cruzi beta-gal in NIH3T3, GalScreen luminescence, 90 h; inhibition, % at 2.09 µM; 21% of 5,600 active; AID 651740, 2012;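 active = mean inhibition above about 95%, with at least 55% of replicates also reaching it, limit read from the data; inconclusive = meets just one of the two conditions; inactive = meets neither condition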;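 also: plate controls were neutral control median for no effect and positive control median for full effect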
3T3 cytotox – cytotoxicity in mouse NIH/3T3 fibroblasts, confirmation, cytotoxicity control for T. cruzi proliferation inhibitor project, cell-based, cherry-pick, single point; shares compounds with T cruzi growth-1; NIH/3T3 viability, CellTiter-Glo ATP luminescence, 90 h; cytotoxicity (signal decrease), % at 8.35 µM; 14% of 5,600 active;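 active = mean signal decrease across replicates above about 35% based on untreated-well scatter, with enough replicates individually passing, limit read from the data; inconclusive = no rule stated though some were filed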;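 also: 0% = median of neutral control wells and 100% = median of positive control wells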
3T3 cytotox 2 – NIH/3T3 fibroblast cytotoxicity, confirmation, cytotoxicity control, cell-based, cherry-pick, single point, set 2. shares compounds with T cruzi growth-1. inhibition, % at 24.9 µM. 56% of 5,600 active. NIH/3T3 viability, CellTiter-Glo ATP luminescence, 90 h;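 active = mean loss of cell viability signal at or above a set limit, and enough replicates individually reaching it; inconclusive = meets only the mean limit or only the replicate share; inactive = meets neither condition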;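 also: 0% = median of neutral control wells and 100% = median of positive control wells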
* hit, by the source's call; ? = inconclusive; / = no result given.

SMILES	Pf Dd2 growth	C diff HTS	T cruzi growth-1	T cruzi growth-2	T cruzi growth-3	3T3 cytotox	3T3 cytotox 2
C[C@@H]1CCCCO[C@H](CN(C)C(=O)Nc2ccccc2)[C@H](C)CN([C@H](C)CO)C(=O)c2cc(NC(=O)c3ccncc3)ccc2O1	-45	-11	32	/	/	/	/
CC(=O)N(C)C[C@H]1Oc2cc(C#CC3CC3)ccc2S(=O)(=O)N([C@@H](C)CO)C[C@@H]1C	-1	-7	16	/	/	/	/
C[C@H](CO)N1C[C@H](C)[C@H](CN(C)S(=O)(=O)c2ccc(C#N)cc2)Oc2ncc(/C=C/c3ccccc3)cc2C1=O	-34	-4	71	/	/	/	/
C[C@@H]1CN([C@@H](C)CO)C(=O)c2cc(NS(=O)(=O)c3cccs3)ccc2O[C@@H]1CN(C)Cc1ccc(Cl)c(Cl)c1	9	18	66	/	/	/	/
CN1c2ccc(-c3ccc(F)cc3)cc2[C@H]2[C@H](CCN2C(=O)C2CCOCC2)[C@@H]1CO	21	1	102*	104*	69	-3	0
O=C(NC1CCCC1)N[C@H]1CC[C@H](CC(=O)N2CCOCC2)O[C@@H]1CO	9	2	/	/	/	/	/
CN1CCN(C(=O)C[C@H]2CC[C@@H]3[C@H](COC[C@H](O)CN3S(=O)(=O)c3cccc(F)c3)O2)CC1	17	-1	-41	/	/	/	/
C[C@@H]1CN([C@H](C)CO)C(=O)c2cccc(NS(=O)(=O)c3ccc(F)cc3)c2O[C@H]1CN(C)CC1CCCCC1	-6	-1	/	/	/	/	/
COc1ccc(S(=O)(=O)Nc2ccc3c(c2)C(=O)N([C@@H](C)CO)C[C@H](C)[C@@H](CN(C)C(=O)Nc2ccc(C(F)(F)F)cc2)OCCCC[C@H](C)O3)cc1	-75	2	60	/	/	/	/
C[C@@H]1CN([C@@H](C)CO)C(=O)c2cc(NS(=O)(=O)c3cn(C)cn3)ccc2O[C@H]1CN(C)C(=O)Nc1ccc(C(F)(F)F)cc1	4	2	-25	/	/	/	/
N#Cc1ccc(-c2ccc3c(c2)[C@H]2[C@H](CCN2Cc2ccc4c(c2)OCO4)[C@H](CO)N3)cc1	-57	-96*	?	106*	69	-6	105*
CCCNC(=O)N(C)C[C@H]1Oc2ncc(C#CC3(O)CCCC3)cc2C(=O)N([C@@H](C)CO)C[C@H]1C	12	4	/	/	/	/	/
C/C=C/c1ccc2c(c1)O[C@H](CN(C)Cc1ccccc1)[C@H](C)CN([C@H](C)CO)S2(=O)=O	15	2	67	/	/	/	/
CCN1[C@@H]2Cn3c(ccc(/C=C/c4ccccc4)c3=O)[C@H]1[C@@H](C(=O)N1CCCCC1)[C@@H]2CO	/	/	170*	14	-41	10	45*
O=C(NCC[C@@H]1CC[C@@H](NS(=O)(=O)c2cccc(F)c2)[C@@H](CO)O1)C1CCCC1	-1	-2	/	/	/	/	/
C[C@H]1CN([C@@H](C)CO)C(=O)c2cccc(NC(=O)Nc3ccc(F)cc3)c2O[C@H]1CN(C)C(=O)Nc1cccc2ccccc12	34	-39	-13	/	/	/	/
C[C@H]1CN([C@@H](C)CO)C(=O)c2ccccc2-c2ccccc2CO[C@H]1CN(C)S(=O)(=O)c1ccc(C#N)cc1	-23	/	-16	/	/	/	/
C[C@@H]1CN([C@@H](C)CO)C(=O)c2cc(C#CC3(O)CCCC3)cnc2O[C@H]1CN(C)Cc1ccccc1	-21	-1	19	/	/	/	/
COc1ccc(NC(=O)N(C)C[C@@H]2Oc3ncc(-c4cccc(C(F)(F)F)c4)cc3C(=O)N([C@H](C)CO)C[C@@H]2C)cc1	-40	7	103*	98*	60	19	46*
C[C@H]1CCCCO[C@H](CN(C)Cc2ccc(C(F)(F)F)cc2)[C@@H](C)CN([C@@H](C)CO)C(=O)c2cc(NC(=O)Nc3ccc(F)cc3)ccc2O1	-2	/	91	/	/	/	/
CN(C)C(=O)c1cccc(-c2ccc([C@@H]3[C@H](C#N)N(C(=O)C4CCC4)[C@H]3CO)cc2)c1	17	-8	100*	92	1	16	15
C[C@H](CO)N1C[C@H](C)[C@@H](CN(C)Cc2ccc(C(=O)O)cc2)Oc2ccc(NS(=O)(=O)c3ccc(F)cc3)cc2CC1=O	3	-4	/	/	/	/	/
